A short description of assay [1]: blockers of polyQ-driven CASP3 activation – cell-based (AID 1583). Particulars: polyglutamine-induced caspase-3 activation, cell assay; stronger effect = higher value;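 tested at 10 µM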.
Assay [2] can be described thus: yeast 75Q aggregation reduction – 75Q-TubU reporter (AID 1593). To be noted: Yeast 75Q polyglutamine aggregation reporter.
Assay [3] can be described thus: restoration of touch response, mutant HTT neurons – whole organism, C. elegans mechanosensory neurons, N-terminal huntingtin (AID 1599). To be noted: C. elegans polyQ-huntingtin mechanosensory neurons, stronger effect = higher value.
A short description of assay [4]: blockers of cytochrome c efflux from mitochondria – biochemical, purified mitochondria (AID 1603).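 Note: mouse liver mitochondria challenged with calcium chloride; signal normalized to the plate average as 100%.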 To be noted: stronger effect = lower value.
Assay [5] in a line: polyglutamine aggregate formation blockers (AID 1604). To be noted: polyglutamine-induced protein aggregation inhibition assay; stronger effect = higher value; tested at 2.5 µM.
Assay [6] is described as follows: glutamate transport activators, MN-1 cells, MN-1 cell line (AID 1612).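 Note: tested at 1 µM final; 0% = mean of DMSO vehicle wells on each plate; positive means more glutamate uptake than control and negative means less.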 Particulars: MN-1 motor neuron cells, stronger effect = higher value.
Assay [7] is described as follows: 75Q-TubH aggregate inhibition, S. cerevisiae, yeast (AID 1616). To be noted: S. cerevisiae 75Q-TubH polyglutamine aggregation suppression; stronger effect = higher value.
A short description of assay [8]: compounds altering viability of human ES cells (AID 493140; call rule not given here;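 note: cells exposed to compounds for four days before counting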). To be noted: human embryonic stem cell survival screen; stronger effect = higher value.
Assay [9] can be described thus: signal quenchers or enhancers, Cy5 substrate/SSB – biochemical, NIH Clinical Collection, E. coli SSB, artefact control for HCV NS3 helicase inhibitor project (AID 743268; call rule not given here). To be noted: Cy5-oligo bound E. coli SSB, fluorescence interference.
For assay [10], the system named is Hepatitis C virus NS3 helicase. In words: blockers of NS3h binding to DNA – biochemical, fluorescence polarization, NIH Clinical Collection, primary screen (AID 743270; call rule not given here). Particulars: NS3 helicase binding to Cy5-dT15 DNA, stronger effect = higher value, concentration not given here. On the technique in general: Polarisation of emitted light reports the rotation of a fluorescent probe.

Assay [11] has as its target Single-stranded DNA-binding protein (Escherichia coli (strain K12)) (UniProt P0AGE0). In words: SSB-ssDNA binding inhibitors – biochemical, fluorescence polarization, NIH Clinical Collection, counter-screen for HCV NS3 helicase inhibitor project (AID 743271; in the data active = inhibition above about 28%). To be noted: E. coli SSB-DNA binding, stronger effect = higher value, concentration not given here.
A short description of assay [12]: compounds distorting NS3 helicase fluorescence signal – biochemical, NIH Clinical Collection, artefact control for HCV NS3 helicase inhibitor project (AID 743272; call rule not given here;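 note: HCV NS3 helicase with a Cy5 labelled single stranded DNA probe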). To be noted: fluorescence interference counterscreen, HCV NS3 helicase assay; stronger effect = lower value.
The nature of assay [13]: galactose survival enhancers in mitochondrial complex I cybrids – cell-based, galactose medium, ATP luminescence, primary screen (AID 1645843;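 active = z-score of at least 1.8 in each of two replicates, scored against plate mean and spread of sample wells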;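 note: positive z means more ATP and so rescue of galactose-driven cybrid death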). Particulars: complex I mutant cybrid cells, 72 h, stronger effect = higher value.
In assay [14] the test system is R275C. In words: BK channel mutant inhibitors and activators – cell-based, U2OS BacMam, thallium flux, beta subunits, selectivity assay, profiling panel (AID 1259406).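 Note: initial slope of Thallos dye fluorescence rise after thallium is added; log ratio against the mean of 0.3% DMSO vehicle wells on the same plate.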 Particulars: U2OS BacMam BK variants, at 30 µM.
Assay [15] relates to R275C/beta1. The description is as above. To be noted: U2OS BacMam BK variants, at 30 µM.
Assay [16] concerns R275C/beta2Delta. Described as above. To be noted: U2OS BacMam BK variants, at 30 µM.
The test system of assay [17] is R275C/beta4. Described as above. Particulars: U2OS BacMam BK variants, at 30 µM.
Assay [18] relates to R275C/Slo1WT/beta2. Described as above. Particulars: U2OS BacMam BK variants, at 30 µM.

Where “and” joins values, the source holds several entries; their conditions need not be identical. Equal values may be shown once. For some assays here: Potency and affinity values are given separately. Calls of active or inactive are those of the source.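 Rule for the calls, unless noted: active = thallium flux through the channel raised or lowered by more than 3 SD from vehicle-only wells, actives on both sides; inactive = the rest.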

As a reminder, the inhibition is the drop in the measured response relative to a control, in per cent. In the case of `NS(=O)(=O)c1cc2c(cc1Cl)NCNS2(=O)=O`, the figures for the inhibition in [1], in [10] and in assay [11] were -3.39%, -5% (inactive) and -3.53% (inactive), respectively. The same molecule registered a score in assay [2] of 1.21. This molecule also registered a rescue above control in assay [3] of 7.5. For the same molecule, the cytochrome c release ratio in assay [4] was found to be 1.08. In assay [5], the inhibition of aggregation is 3.17%. The glutamate uptake change in assay [6] worked out at 8.53%. Also, in assay [7], the aggregation suppression score was 0.805. The survival in assay [8] was 7.5 (inactive). Besides, the fluorescence ratio is 0.125 (active) in [9] and 1 (inactive) in assay [12]. For the same molecule, the z-score in assay [13] is 0.29 (inactive) and 0.995 (inactive). In addition, the log fold change Tl+ flux in [14] is -0.00411 (inactive); in assay [15], 0.0065 (inactive); in assay [16], -0.0287 (inactive); in assay [17], 0.00368 (inactive); in assay [18], 0.0144 (inactive).

Turning to `CC(C[N+](C)(C)C)OC(N)=O` (centres undefined), the inhibition in assay [1] is 18.5%; in assay [10], -3.18% (inactive); in assay [11], -1.24% (inactive). The score in assay [2] is 1.26. The molecule further yielded a rescue above control in assay [3] of 20.6. Further, the cytochrome c release ratio in assay [4] worked out at 0.92. Also, the inhibition of aggregation in [5] was -22.2%. Also, in [6], the glutamate uptake change was -0.67%. In assay [7], the aggregation suppression score was determined as 1.26. In addition, the survival in assay [8] was 18.5 (inactive). Besides, the fluorescence ratio in [9] is 1.06 (inactive); in assay [12], 1.01 (inactive). Also, the z-score in assay [13] was -0.115 (inactive) and 0.415 (inactive) and 0.59 (inactive). Further, the log fold change Tl+ flux in assay [14] is 0.0156 (inactive); in assay [15], 0.0122 (inactive); in assay [16], 0.00284 (inactive); in assay [17], 0.043 (inactive); in [18], 0.0355 (inactive).

As for `CC(COc1ccccc1)N(CCCl)Cc1ccccc1` (centres undefined), the inhibition in assay [1] was 31.4%; in assay [10], -5% (inactive); in [11], -0.48% (inactive). Also, in assay [2], the score worked out at 0.5. This molecule also yielded a rescue above control in assay [3] of 11.3. In addition, in assay [4], the cytochrome c release ratio was 4.04. Further, the inhibition of aggregation in assay [5] came out at 33.3%. Moreover, the glutamate uptake change in assay [6] came out at 18.7%. The same molecule had an aggregation suppression score in assay [7] of 0.789. For the same molecule, in assay [8], the survival is 5.08 (inactive). Further, the fluorescence ratio in assay [9] is 1.06 (inactive); in [12], 0.95 (inactive). Moreover, the z-score in [13] was -0.605 (inactive) and -1.23 (inactive). In addition, the log fold change Tl+ flux in assay [14] was -0.0819 (inactive); in assay [15], 0.0364 (inactive); in assay [16], -0.0434 (inactive); in assay [17], 0.0533 (inactive); in assay [18], -0.0106 (inactive).

As for `CCCCNc1cc(C(=O)O)cc(S(N)(=O)=O)c1Oc1ccccc1`, the inhibition in [1] is 4.16%; in assay [10], -5.91% (inactive); in [11] it was -2.76% (inactive). The same molecule displayed a score in [2] of 1.19. In addition, in assay [3], the rescue above control is -11.4. In addition, in [4], the cytochrome c release ratio stood at 1.53. In addition, in assay [5], the inhibition of aggregation was found to be 71.8%. For the same molecule, in [6], the glutamate uptake change is -4.68%. Moreover, the aggregation suppression score in assay [7] came out at 1.32. Also, in assay [8], the survival was 12.6 (inactive). The figures for the fluorescence ratio in assay [9] and in assay [12] were 1.02 (inactive) and 0.97 (inactive), respectively. The z-score in [13] was 0.145 (inactive) and 0.39 (inactive) and 0.32 (inactive). For the same molecule, the log fold change Tl+ flux in assay [14] is -0.00799 (inactive); in assay [15] it was 0.0319 (inactive); in [16], -0.0196 (inactive); in [17], 0.0225 (inactive); in assay [18], 0.0333 (inactive).

Turning to `CC1Cc2ccccc2N1NC(=O)c1ccc(Cl)c(S(N)(=O)=O)c1` (centres undefined), the inhibition in assay [1] is 11.1%; in assay [10] it was 0.45% (inactive); in assay [11], 1.05% (inactive). In [2], this molecule registered a score of 1.1. In addition, the rescue above control in assay [3] was found to be 19. Moreover, the cytochrome c release ratio in assay [4] worked out at 0.89. For the same molecule, the inhibition of aggregation in assay [5] was determined as 85.9%. For the same molecule, the glutamate uptake change in [6] was -15%. In addition, the aggregation suppression score in [7] was determined as 1.3. Also, the fluorescence ratio is 0.31 (active) in [9] and 0.97 (inactive) in [12]. For the same molecule, in assay [13], the z-score was 0.635 (inactive) and 0.155 (inactive). Moreover, the log fold change Tl+ flux is 0.0209 (inactive) in assay [14]; 0.0126 (inactive) in assay [15]; -0.00869 (inactive) in assay [16]; 0.00861 (inactive) in [17]; -0.000687 (inactive) in [18].
